Some test systems named below: SK-MEL-2 melanoma; EKVX NSCLC; SN12C renal; UO-31 renal; ACHN renal; A498 renal; CCRF-CEM leukemia; MOLT-4 leukemia; RPMI-8226 leukemia; OVCAR-8 ovarian; OVCAR-5 ovarian; OVCAR-4 ovarian; IGROV1 ovarian; OVCAR-3 ovarian; HS 578T breast; NCI/ADR-RES ovarian; CAKI-1 renal; SR leukemia; SK-OV-3 ovarian; TK-10 renal.
Assay in all cases: NCI-60 one-dose screen, 48 h (100 = growth as untreated, 0 = no growth, -100 = all killed)
Settings in all cases: 10 µM unless noted

About 83,000 compounds went through this panel and 20% of them were active in at least one assay; those are over-represented in the sample as a whole.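 Note: values are percent growth. 100 is the growth of untreated cells, values between 100 and 0 indicate rising inhibition; between -100 and 0 indicates cell death.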 A number with no mark means an inactive call. Activity calls are given as the source filed them. Rule for the calls: active = growth percent below 10; inactive = the rest.

Consider `Cc1nc2c3c(-c4ccccc4)c(-c4ccccc4)oc3ncn2n1`, for which the growth in the assay on SK-MEL-2 melanoma is 101%; in the assay with EKVX NSCLC it was 88.9%; in the assay on SN12C renal it was 96.5%; in the assay with UO-31 renal, 83.9%; with ACHN renal, 94.6%; in the assay on A498 renal, 67.9%. Moreover, the growth with CCRF-CEM leukemia is 96.7%; with MOLT-4 leukemia, 89.9%; in the assay on RPMI-8226 leukemia, 92.7%; with OVCAR-8 ovarian, 97.3%; in the assay on OVCAR-5 ovarian, 95.4%; in the assay with OVCAR-4 ovarian it was 83%. In addition, the growth was 94.7% with IGROV1 ovarian, 111% in the assay on OVCAR-3 ovarian, 95.8% in the assay on HS 578T breast and 94.1% in the assay on NCI/ADR-RES ovarian.

Regarding `O=C1OCC2=C1C(c1ccncc1)c1cc3c(cc1N2CCO)OCO3` (centres undefined), the growth was 107% in the assay with SK-MEL-2 melanoma; 101% in the assay with EKVX NSCLC; 100% in the assay with SN12C renal; 94.7% with UO-31 renal; 105% in the assay with ACHN renal; 99.3% with CAKI-1 renal. Also, the growth is 90% in the assay with A498 renal; 94% in the assay on CCRF-CEM leukemia; 107% in the assay on MOLT-4 leukemia; 122% with SR leukemia; 103% in the assay with RPMI-8226 leukemia; 98.8% in the assay on OVCAR-8 ovarian. The growth in the assay on OVCAR-4 ovarian was 100%; in the assay with SK-OV-3 ovarian, 87.3%; in the assay with IGROV1 ovarian, 101%; in the assay with OVCAR-3 ovarian it was 105%; in the assay with HS 578T breast, 87%; with NCI/ADR-RES ovarian it was 104%.

`O=c1cc(/C(=C2/C=CC=N2)c2ccc[nH]2)c2cc(Cl)ccc2o1`: the growth with SK-MEL-2 melanoma is 62.4%; in the assay with EKVX NSCLC, 44.8%; with UO-31 renal it was 41%; in the assay on TK-10 renal, 63%; in the assay on ACHN renal, 48%; in the assay on CAKI-1 renal it was 55.7%. The growth in the assay on A498 renal is 10.8%; with CCRF-CEM leukemia, 28.3%; in the assay on MOLT-4 leukemia, 7.2% (active); in the assay with SR leukemia, 23.7%; with RPMI-8226 leukemia, 51%; in the assay with OVCAR-8 ovarian it was -4.06% (active). In addition, the growth in the assay with OVCAR-5 ovarian was 93.1%; in the assay on OVCAR-4 ovarian it was 77%; in the assay with SK-OV-3 ovarian, 34.8%; in the assay with IGROV1 ovarian it was 31.5%; in the assay on OVCAR-3 ovarian, -20.3% (active); with HS 578T breast, 22.2%. For the same compound, the growth in the assay with NCI/ADR-RES ovarian is 5.06% (active).

Regarding `O=C1C=C(O)C(=O)C(CC2=C(O)C(=O)C=C(O)C2=O)=C1O`, the growth in the assay with SK-MEL-2 melanoma was 104%; in the assay with EKVX NSCLC it was 102%; with SN12C renal, 97.8%; in the assay with UO-31 renal it was 94.6%; with ACHN renal it was 97.5%; in the assay with A498 renal, 86.6%. The growth in the assay on CCRF-CEM leukemia is 115%; in the assay on MOLT-4 leukemia, 104%; in the assay on SR leukemia, 103%; in the assay with RPMI-8226 leukemia, 107%; with OVCAR-8 ovarian it was 105%; with OVCAR-5 ovarian it was 91%. Also, the growth is 101% with OVCAR-4 ovarian; 109% in the assay with IGROV1 ovarian; 108% in the assay with OVCAR-3 ovarian; 99.4% with HS 578T breast; 99.6% in the assay with NCI/ADR-RES ovarian.

Regarding `COc1ccc(CN2c3ccccc3Oc3ccccc32)cc1O`, the growth was -6.69% (active) in the assay with SK-MEL-2 melanoma; 35% in the assay with EKVX NSCLC; 32.5% in the assay on UO-31 renal; 64.4% with TK-10 renal; 36.1% with ACHN renal; 39.4% with CAKI-1 renal. Moreover, the growth in the assay on A498 renal is 106%; in the assay on CCRF-CEM leukemia, 12.5%; in the assay on MOLT-4 leukemia it was 24.9%; with SR leukemia, 17.4%; with RPMI-8226 leukemia, 14.1%; in the assay with OVCAR-8 ovarian it was 35.6%. For the same compound, the growth in the assay with OVCAR-5 ovarian was 91.5%; in the assay on OVCAR-4 ovarian, 55.1%; with SK-OV-3 ovarian, 31.3%; in the assay with IGROV1 ovarian it was 45.3%; in the assay with OVCAR-3 ovarian, 18.6%; with HS 578T breast it was 31.1%. In the assay on NCI/ADR-RES ovarian, the growth was 25.2%.

Take `COc1cccc(NC(=O)c2sc3nc(C)c(C(C)=O)cc3c2N)c1`: the growth in the assay with SK-MEL-2 melanoma is 24.5%; in the assay with EKVX NSCLC, 56.4%; in the assay with SN12C renal, 55.9%; in the assay on UO-31 renal, 75.2%; in the assay with ACHN renal it was 63.3%; with A498 renal it was 17.2%. The growth with CCRF-CEM leukemia is 51.6%; with SR leukemia, 19%; with RPMI-8226 leukemia, 52.2%; in the assay with OVCAR-8 ovarian, 63.5%; with OVCAR-5 ovarian, 112%; in the assay with OVCAR-4 ovarian, 63.7%. Moreover, the growth is 25.2% with SK-OV-3 ovarian; 59.7% in the assay with IGROV1 ovarian; 17.8% in the assay with OVCAR-3 ovarian; 43.3% in the assay on HS 578T breast; 34.1% in the assay with NCI/ADR-RES ovarian.

Take `COC(=O)c1ccc(Cn2cnc3c(N)ncnc32)cc1`: the growth in the assay on SK-MEL-2 melanoma is 90.8%; in the assay on EKVX NSCLC, 102%; with SN12C renal it was 102%; in the assay with UO-31 renal it was 89.9%; in the assay on ACHN renal, 101%; in the assay with CAKI-1 renal it was 103%. The growth with A498 renal was 104%; in the assay on CCRF-CEM leukemia, 102%; in the assay on MOLT-4 leukemia it was 93.2%; with SR leukemia, 104%; in the assay with RPMI-8226 leukemia it was 104%; in the assay with OVCAR-8 ovarian, 112%. Further, the growth with OVCAR-5 ovarian was 115%; in the assay with SK-OV-3 ovarian, 107%; in the assay with OVCAR-3 ovarian, 118%; with HS 578T breast, 95.4%; in the assay on NCI/ADR-RES ovarian, 110%.

For the compound `CNC(=O)c1cc(Oc2ccc(NC(=O)Nc3ccc(Cl)c(SC)c3)c(F)c2)ccn1`, the growth in the assay with SK-MEL-2 melanoma was 21.6%; in the assay with EKVX NSCLC, 32.4%; with UO-31 renal it was 42.6%; in the assay with TK-10 renal, 55.3%; in the assay on ACHN renal, 52.6%; in the assay on CAKI-1 renal it was 70.1%. The growth with A498 renal was 41.3%; in the assay with CCRF-CEM leukemia, 40.7%; in the assay on MOLT-4 leukemia it was 22.8%; with SR leukemia, 31.4%; in the assay with RPMI-8226 leukemia, 27.6%; in the assay on OVCAR-8 ovarian, 49.9%. The growth in the assay with OVCAR-5 ovarian was 77.8%; with OVCAR-4 ovarian, 16.3%; with SK-OV-3 ovarian, 79.5%; in the assay with IGROV1 ovarian, 56.4%; with OVCAR-3 ovarian, 61.2%; in the assay with HS 578T breast, 56%. Further, the growth in the assay on NCI/ADR-RES ovarian is 47.8%.

As for `O=S(=O)(Nc1ccc(Cl)c(F)c1)c1ccc(-c2cnc(C3CC3)o2)cc1`, the growth is 31.9% in the assay on SK-MEL-2 melanoma; 34.4% in the assay with EKVX NSCLC; 47.6% in the assay on SN12C renal; 48.6% in the assay on UO-31 renal; 47.5% in the assay on ACHN renal; -16.1% (active) in the assay with A498 renal. For the same compound, the growth in the assay on CCRF-CEM leukemia was 19.9%; with MOLT-4 leukemia, 28.6%; with RPMI-8226 leukemia, 21.2%; in the assay on OVCAR-8 ovarian, 24.5%; with OVCAR-5 ovarian, 35.8%; with OVCAR-4 ovarian it was 49.1%. For the same compound, the growth is 36.3% in the assay on SK-OV-3 ovarian; 27.4% with IGROV1 ovarian; -6.7% (active) with OVCAR-3 ovarian; 16.1% with HS 578T breast; -20.8% (active) in the assay with NCI/ADR-RES ovarian.

The values above are taken from PubChem BioAssay (NCI).
